Compounds with a hit are over-represented: about 2.5% of the library has one in this group of screens.
MARV entry inh: inhibitors of Marburg virus binding or cell entry | Marburg virus pseudotyped entry inhibition, cell reporter | Potency, µM (doses to about 37.8 µM), actives largely listed as inhibitors | hit rate 1.8% among 300,000; calls by dose curve; tested in HEK293 cells
Lassa entry inh: Lassa virus entry inhibition; Lassa virus pseudotype entry inhibition, cell reporter; Potency, µM (top dose mostly 37.9 µM), usual class: inhibitors; hit rate 1.2% among 300,000; calls by dose curve; tested in HEK293 cells; note: nearly all actives have a fitted effect of over 50% in size
VACV mCherry inh: inhibitors of vaccinia virus infection (mCherry reporter signal); Vaccinia virus mCherry reporter infection, fluorescence; Potency, µM (top dose mostly 36.5 µM), most hits filed as inhibitors; hit rate 0.63% among 310,000; calls by dose curve; tested in A549 cells; note: nearly all actives have a fitted effect of over 35% in size
VACV Venus inh: vaccinia inhibition (Venus reporter) | Vaccinia virus Venus reporter expression, fluorescence | Potency, µM (top dose mostly 36.5 µM), actives largely listed as inhibitors | hit rate 0.46% among 330,000; calls by dose curve; tested in A549 cells; note: nearly all actives have a fitted effect of over 30% in size
Each line names hits and unclear results; the compound was inactive in the other large screens.

CC(=O)N1CC2=C(CCCC2)C(C)CC12CCCCC2 (stereo not given)	none (no result: Lassa entry inh, VACV mCherry inh, VACV Venus inh)
COc1ccc(-c2cnnc(N/N=C/c3ccc(O)c(OC)c3)n2)cc1	MARV entry inh inconclusive, Lassa entry inh 5.8µM, VACV Venus inh inconclusive
COc1ccccc1OCC(=O)N(Cc1nc(-c2ccc(Cl)cc2)no1)C(C)C	none (no result: MARV entry inh, Lassa entry inh)
Cc1nnc(SCC(=O)Nc2ccc(-c3nc4ccccc4s3)cc2)s1	MARV entry inh inconclusive, Lassa entry inh 10µM
COc1ccc(COC(=O)N/N=C(\C)CC(=O)NCc2ccc(Cl)cc2)cc1	Lassa entry inh inconclusive
COc1cccc(C(=O)Nc2cccc3ccccc23)c1OC	MARV entry inh 8.9µM, Lassa entry inh inconclusive
C(=N\Nc1ncnc2sc3c(c12)CCC3)/c1ccncc1	MARV entry inh inconclusive, VACV mCherry inh 11.2µM, VACV Venus inh 10µM
Cc1cccc(NC(=S)NNc2ncc(C(F)(F)F)cc2Cl)c1	MARV entry inh inconclusive, Lassa entry inh 18.4µM, VACV Venus inh inconclusive
O=C(N/N=C/c1cc(O)ccc1[N+](=O)[O-])c1ccc2c(c1)OCCO2	MARV entry inh inconclusive, Lassa entry inh 5µM
COc1ccc(S(=O)(=O)Cc2ccc(C(=O)NCc3cccs3)o2)cc1	none (no result: MARV entry inh, Lassa entry inh)
COc1ccc(C(=O)C2CCCN(Cc3cccn3-c3ccccn3)C2)cc1F (stereo not given)	MARV entry inh inconclusive, Lassa entry inh inconclusive
COC(=O)c1c(OCc2ccccn2)cc(=O)n2c1CCN(Cc1cccc(C(F)(F)F)c1)CC2	none (no result: MARV entry inh, Lassa entry inh)
COCCN(C(=O)CCl)C(C(=O)NC1CCCCC1)c1ccccc1C (stereo not given)	MARV entry inh 8.91µM, Lassa entry inh inconclusive, VACV mCherry inh inconclusive, VACV Venus inh inconclusive
Cc1nc2nc(-c3cccs3)cn2nc1C	MARV entry inh inconclusive, Lassa entry inh 10µM (no result: VACV mCherry inh, VACV Venus inh)
CCn1c2ccccc2c2cc(/C=N/n3c(-c4cc(C)[nH]n4)n[nH]c3=S)ccc21	MARV entry inh 5µM, Lassa entry inh inconclusive
CCCCCN(C(=O)CCC(=O)OCc1ccc(Cl)cc1Cl)c1c(N)n(CCCC)c(=O)[nH]c1=O	MARV entry inh 2.5µM, Lassa entry inh inconclusive
CC(C)C(NC(=O)c1ccccn1)c1nnc2n1CCN(Cc1ccc3ccccc3c1)CC2 (stereo not given)	none (no result: MARV entry inh, Lassa entry inh)
OCCN(CCO)c1ccc(/C=C/c2ccnc3ccccc23)cc1	none (no result: MARV entry inh, Lassa entry inh)
CCOC(=O)c1cc(-c2ccccc2)n(CC(=O)Nc2ccc(OC)c(OC)c2)c1C	VACV mCherry inh inconclusive, VACV Venus inh inconclusive
CC(=O)c1ccccc1-c1ccc2c(c1)CC(CNC(=O)c1cc(C)on1)O2 (stereo not given)	none (no result: MARV entry inh, Lassa entry inh)
C[C@@H](C(=O)Nc1ccc2ccccc2c1)[C@@H]1C[C@@]1(C)[C@@H](NC(=O)c1ccccc1)c1ccccc1	none
Cc1cc(C)c(NC(=O)c2ccc(CN3CCc4ccccc4C3)cc2)c(C)c1	MARV entry inh inconclusive, Lassa entry inh 16µM, VACV Venus inh inconclusive (no result: VACV mCherry inh)
COc1ccc2[nH]cc(C(=O)CNc3nccs3)c2c1	none (no result: MARV entry inh, Lassa entry inh)
CN(CCCc1cnc[nH]1)C(=S)NCCCN(Cc1ccc(Cl)cc1)c1ccc(Br)cn1	none (no result: MARV entry inh, Lassa entry inh)
NC(=S)N/N=C/C=C/c1ccccc1	VACV mCherry inh 1µM, VACV Venus inh 0.79µM
C[C@@H](N)C(=O)N[C@H]1CCC2C3CC=C4C[C@@H](O)CC[C@]4(C)C3CC[C@@]21C (stereo not given in full)	MARV entry inh inconclusive
CCC(NC(C)C)C(O)c1ccc(O)c(O)c1 (stereo not given)	Lassa entry inh inconclusive
CCc1cc2c(nc1CC)CCN(CCC(C)=NO[C@H](C)c1cn([C@H](CO)Cc3ccccc3)nn1)C2	none (no result: Lassa entry inh, VACV mCherry inh, VACV Venus inh)
CCCCn1c(-c2ccc(Cl)c(Cl)c2)nc2cc3[nH]c(=O)c(C(C)C)nc3cc21	VACV mCherry inh inconclusive (no result: MARV entry inh, Lassa entry inh)
COc1ccccc1NC(=O)c1cc(-c2cc(OC)c(OC)c(OC)c2)nc2ccccc12	MARV entry inh 3.2µM, Lassa entry inh inconclusive
CC(C)NS(=O)(=O)c1cc(C(F)(F)F)ccc1/C=C/C(=O)O	none (no result: MARV entry inh, Lassa entry inh)
Cc1nc2c(-c3ccc(F)cc3)cnn2c(N)c1-c1ccc(F)cc1	MARV entry inh 5.01µM, VACV Venus inh inconclusive
CC(=O)OC[C@H]1O[C@@H](ON=C(C)CCC(=O)OC[C@H]2O[C@H](C#Cc3ccccc3)C=C[C@H]2Oc2ccc(C)cc2)[C@H](OC(C)=O)[C@@H](OC(C)=O)[C@H]1OC(C)=O	none (no result: Lassa entry inh, VACV mCherry inh, VACV Venus inh)
O=C(c1ccc2c(c1)OCO2)N(Cc1cc2ccc(F)cc2nc1N1CCC(O)CC1)CC1CCCO1 (stereo not given)	none (no result: MARV entry inh, Lassa entry inh)
Cn1c(=O)c2c(nc(NC[C@@H](O)CO)n2CCc2ccccc2)n(C)c1=O	none (no result: Lassa entry inh, VACV mCherry inh, VACV Venus inh)
COc1ccccc1CNC(=O)c1ccc(-c2ccccc2C(F)(F)F)o1	Lassa entry inh inconclusive, VACV mCherry inh 11.2µM, VACV Venus inh inconclusive
COc1ccc(OCc2cccc(C(=O)O)c2)cc1	MARV entry inh inconclusive, Lassa entry inh inconclusive
CC(=O)c1c(C)[nH]c(C(=O)CSc2nc3ccccc3c(=O)n2CCCN2CCOCC2)c1C	MARV entry inh 20.6µM (no result: VACV mCherry inh, VACV Venus inh)
Cc1ccc(NC(=O)c2ccc(OCC3CCCO3)cc2)nc1 (stereo not given)	MARV entry inh inconclusive, Lassa entry inh inconclusive
CCN1C(=O)NC(CCc2ccccc2)C(C(C)=O)=C1C (stereo not given)	none (no result: Lassa entry inh, VACV mCherry inh, VACV Venus inh)
CN1CCC(NC(=O)c2cc(-c3cccc(Br)c3)nc3ccccc23)CC1	MARV entry inh 10µM, Lassa entry inh inconclusive
Cc1ccc(-c2nnc(N3CCCCCC3)c3ccccc23)cc1	MARV entry inh inconclusive, Lassa entry inh inconclusive
COc1cccc(C2C=C(c3ccc(C)c(C)c3)Nc3nnnn32)c1OC (stereo not given)	Lassa entry inh inconclusive (no result: MARV entry inh)
COc1ccccc1C(=O)O/N=C(\N)c1ccccn1	MARV entry inh 3.55µM, Lassa entry inh inconclusive
Nc1cc2sc(-c3ccc(C(=O)O)cc3)nc2cc1Cl	MARV entry inh 13µM, Lassa entry inh 13µM
O=C(COC(=O)c1ccc2[nH]c3c(c2c1)CCCC3)Nc1ccccc1Cl	none
COc1ccc(/C=N/NC(=O)c2nc(-c3ccccc3)cc(-c3ccccc3)n2)cc1O	MARV entry inh 17.8µM, Lassa entry inh inconclusive, VACV mCherry inh inconclusive, VACV Venus inh inconclusive
Cc1ccc(S(=O)(=O)N2CCN(CC(=O)N/N=C\c3ccc(Cl)c([N+](=O)[O-])c3)CC2)cc1	MARV entry inh inconclusive
Cc1cc(O)cc(O)c1C(=O)OC1(C)C(=O)C=C2C=C(C=CC(=O)O)OC=C2C1=O (stereo not given)	Lassa entry inh inconclusive (no result: VACV mCherry inh, VACV Venus inh)
Cc1ncc2c(c1CNC(=O)/C=C/c1cccs1)CCN(C(=O)c1c(C)noc1C)C2	none (no result: MARV entry inh, Lassa entry inh)
O=S(=O)(NCCNC/C=C/c1ccc(Br)cc1)c1cccc2cnccc12	MARV entry inh 10µM, Lassa entry inh inconclusive, VACV Venus inh inconclusive
O=C(Nc1cccc(C(=O)O)c1)Nc1ccccc1Cl	MARV entry inh 8.91µM, Lassa entry inh 3.98µM
CN1C[C@H](C(=O)N[C@@]2(C)O[C@@]3(O)C4CCCN4C(=O)C(Cc4ccccc4)N3C2=O)C[C@H]2c3cccc4[nH]cc(c34)C[C@H]21 (stereo not given in full)	none (no result: MARV entry inh, Lassa entry inh)
Cc1cccc(C(=O)NCc2nc(-c3ccccc3NC(=O)C3CCCO3)oc2C)c1 (stereo not given)	none (no result: MARV entry inh, Lassa entry inh)
CN=c1c([N+](=O)[O-])nn(-c2ccc3c(c2)OCCO3)n1O	VACV mCherry inh 13µM, VACV Venus inh inconclusive (no result: MARV entry inh, Lassa entry inh)
CC(C)Oc1cccc(C(=O)C2CCCN(Cc3cnn(C(C)C)c3)C2)c1 (stereo not given)	none
CCOc1ccccc1NC(=O)c1cc(-c2cc(OC)c(OC)c(OC)c2)nc2ccccc12	MARV entry inh inconclusive, Lassa entry inh 11µM
Cc1ccc(S(=O)(=O)NCC2CCC(C(=O)N3CCC4(CC3)OCCO4)CC2)cc1 (stereo not given)	none (no result: VACV mCherry inh)
